Screen size: about 310,000 compounds; about 1,200 (0.39%) were called active. The rule behind the calls is not given here. Not all results are given here. Entries with a potency or affinity are not part of this list.
biological target: Large T antigen (Simian virus 40) (UniProt P03070); assay: TAg ATPase/helicase activity blockers – biochemical (AID 1903); conditions: SV40 large T antigen ATPase/helicase inhibition assay; at 20 µM; active compounds read high
Sequence (P03070 whole entry, looked up): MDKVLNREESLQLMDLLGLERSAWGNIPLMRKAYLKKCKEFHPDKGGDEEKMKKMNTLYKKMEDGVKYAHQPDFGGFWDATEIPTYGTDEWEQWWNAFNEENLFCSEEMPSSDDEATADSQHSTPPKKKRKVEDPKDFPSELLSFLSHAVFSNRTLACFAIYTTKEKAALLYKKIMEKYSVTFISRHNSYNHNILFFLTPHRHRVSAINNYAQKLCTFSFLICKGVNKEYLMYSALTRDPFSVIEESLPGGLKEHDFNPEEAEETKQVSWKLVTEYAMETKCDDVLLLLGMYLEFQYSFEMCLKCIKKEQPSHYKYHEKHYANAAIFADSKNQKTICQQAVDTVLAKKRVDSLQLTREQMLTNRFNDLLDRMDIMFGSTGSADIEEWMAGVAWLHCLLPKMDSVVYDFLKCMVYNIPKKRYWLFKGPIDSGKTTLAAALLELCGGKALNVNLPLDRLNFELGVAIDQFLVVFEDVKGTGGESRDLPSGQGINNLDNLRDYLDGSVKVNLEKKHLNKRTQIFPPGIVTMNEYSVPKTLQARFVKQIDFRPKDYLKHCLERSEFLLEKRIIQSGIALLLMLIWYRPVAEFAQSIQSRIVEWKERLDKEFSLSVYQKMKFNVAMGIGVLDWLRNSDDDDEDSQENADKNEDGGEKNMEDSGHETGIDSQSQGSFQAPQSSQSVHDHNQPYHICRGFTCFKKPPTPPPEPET

inhibition, inactive:
O=S(=O)(c1cccs1)N1CCC2(CC1)OCCN2S(=O)(=O)c1ccccc1 11.8%
CN(Cc1c(C(=O)N/N=C/c2ccccc2)nnn1-c1nonc1N)c1ccccc1 -1.98%
Cc1c(C(=O)N2CC(C)OC(C)C2)[nH]c2ccc(Br)cc12 (stereo not drawn) 0.93%
CCOC(=O)C(NCc1ccc(OC)cc1)(NC(C)=O)C(F)(F)F (stereo not drawn) 0.08%
O=Cc1ccccc1OCCOc1ccc([N+](=O)[O-])cc1 26.7%
O=C1NC(=O)/C(=C\c2ccccc2OCc2ccc([N+](=O)[O-])cc2)N1 16%
C=CCn1c(-c2cccc(Cl)c2)n[nH]c1=S 4.07%
CCCCCC(=O)NNC(=S)NC(C)=O 7.61%
CCOc1ccc(C(=O)CN2CCN(S(=O)(=O)c3ccc(F)cc3)CC2)cc1 6.42%
CC(C)(C)C(=O)CN1CCN(S(=O)(=O)c2ccc(F)cc2)CC1 1.15%
Cc1ccc(S(=O)(=O)N2CCN(Cc3cc(C(C)C)ccc3O)CC2)cc1 -1.91%
COc1cc(NC(=O)CN2CCN(S(=O)(=O)c3ccc(C(C)C)cc3)CC2)cc(OC)c1 4.71%
Cc1ccc(C)c(NC(=O)CN(C)C(=O)c2cc3c(s2)CCCCC3)c1 17%
C=CCNC(=O)COCc1cc(-c2ccc3c(c2)OCO3)on1 7.76%
CN(C)C(=O)CSc1nnc(-c2ccc(S(=O)(=O)N3CCCC3)cc2)n1C -1.24%
C/C(=N/OC(=O)CC(C)C)c1cc(-c2ccc(Cl)cc2)no1 4.31%
O=C(CCN1CCOCC1)N/N=C/c1cc([N+](=O)[O-])ccc1OC(F)F 5.27%
Cc1ccccc1-c1nnn(CC(=O)N2CCN(C(=O)c3ccco3)CC2)n1 14.3%
CCCOc1ccc(C(=O)Nn2c(C)nc3ccccc3c2=O)cc1 1.86%
Nc1ncnc(N)c1N=Nc1ccccc1 8.05%
Nc1ncc(Br)cc1N=Cc1ccccc1 9.46%
C=CCN(C(=O)c1ccccc1)c1ccc(OC)cc1 -2.78%
O=C(c1ccco1)N1CCN(C(=O)c2cc(-c3ccc(F)cc3)no2)CC1 8.37%
CC(C)CNC(=O)c1cc(-c2ccc3c(c2)OCO3)on1 4.96%
COc1ccc2c(c1)S(=O)(=O)c1ccccc1N2 1.87%
O=C(CSc1nnc(-c2ccccc2)n1-c1ccccc1)N1c2ccccc2Sc2ccccc21 4.91%
Cc1nc(SCC(=O)N2c3ccccc3Sc3ccccc32)n[nH]1 12.6%
O=C(O)CCc1ccc(S(=O)(=O)Nc2ccccc2C(=O)NCCc2ccccc2)cc1 6.21%
CCOC(=O)C(CN1CCCC1)c1ccccc1 (stereo not drawn) 6.65%
COc1cccc(/C=N/NC(=O)C(=O)N2CCCCCC2)c1O 28.6%
CCCc1cc(=O)[nH]c(N/N=C/C=C\c2ccccc2)n1 6.47%
Cc1cc(C)nc(N/N=C/c2c[nH]c3ccccc23)n1 33.8%
Cc1cc(N/N=C/c2c[nH]c3ccccc23)c2ccccc2n1 5.53%
O=C(N/N=C/c1c[nH]c2ccccc12)c1cccc(O)c1 16%
O=C(N/N=C\c1c[nH]c2ccccc12)c1ccc(O)cc1 18%
Cc1cc(C)c(COCc2cc(/C=N/O)c(C)cc2C)cc1/C=N/O -0.28%
C=CCN1C(=O)C(Cc2ccccc2)SC1=Nc1ccc(C(=O)O)cc1 (stereo not drawn) 25.5%
C/C(=N\NC(=O)c1ccc(N)cc1)C1CC1 9.62%
CCN1CCN(C(=O)Cn2ncc3c([nH]c4ccc(C)cc43)c2=O)CC1 9.03%
Cc1cccc(NC(=S)NCc2ccc3c(c2)cc(C)n3C)c1C 5.14%
Cc1cc(C)nc(SCc2cc(=O)c(OC(=O)c3ccc(Cl)c([N+](=O)[O-])c3)co2)n1 9.56%
Cc1ccnc(SCc2cc(=O)c(OC(=O)c3ccc(S(=O)(=O)N(C)C)cc3)co2)n1 15.9%
Cc1ccnc(SCc2cc(=O)c(OC(=O)c3ccc(S(=O)(=O)N4CCCC4)cc3)co2)n1 48.9%
Cc1cc(C)nc(SCc2cc(=O)c(OC(=O)c3ccc(S(=O)(=O)N(C)C)cc3)co2)n1 22.4%
Cc1ccc(NC(=O)CN(C)C(=O)C2COc3ccccc3O2)cc1 (stereo not drawn) 6.98%
Cc1ccc(S(=O)(=O)NC2=NCN(CC(=O)O)CN2)cc1 7.75%
CC(=O)n1cc([C@H]2C=C(C(=O)N3CCN(Cc4ccc5c(c4)OCO5)CC3)O[C@@H](OCCCCO)C2)c2ccccc21 21.8%
CCOc1ccc(CNS(=O)(=O)c2ccc3c(c2)CC(=O)N3C)cc1 11.9%
CCOc1ccc(Oc2nc(Nc3ccc(C)cc3)nc(N(C)C)n2)nn1 -0.33%
COc1ccc(-n2ncc3c(=O)n(CC(=O)Nc4ccc(S(=O)(=O)N5CCOCC5)cc4)cnc32)cc1 5.14%
COC(=O)[C@@H](N)Cc1ccc(O)c(O)c1 10%
COC(=O)C(N)Cc1ccc(O)c(O)c1 (stereo not drawn) 20.9%
COC(=O)c1ccc(NC(=O)COc2cccc3c2OC(C)(C)C3)cc1 -1.91%
CC(=O)Nc1sc(N/N=C\c2ccccc2Cl)nc1-c1cccs1 34.5%
CC(=O)Nc1sc(N/N=C\c2ccccc2F)nc1-c1cccs1 9.59%
CCOc1cc(/C=N\Nc2nc(-c3ccc(C)cc3)c(NC(C)=O)s2)ccc1O 26.6%
COc1cc(/C=N\Nc2nc(-c3ccc(C)cc3)c(NC(C)=O)s2)ccc1O 35.9%
CC(=O)Nc1sc(N/N=C\c2cccc(Cl)c2)nc1-c1cccs1 18.8%
CC(=O)Nc1sc(N/N=C\c2ccccc2)nc1-c1cccs1 21%
OCCN(CCO)c1ccc(C(c2ccc(Cl)cc2)c2ccc(N(CCO)CCO)cc2Cl)c(Cl)c1 2.12%
COC(=O)c1c(-c2ccccc2)noc1-c1ccccc1 8.1%
O=C(c1cccc(S(=O)(=O)N2CCOCC2)c1)N1CCCCCC1 0.39%
Cc1ccc(NC(=O)CN2CCc3cc4c(cc3C2C)OCCCO4)cc1 (stereo not drawn) 8.62%
CN1C(C(=O)Nc2ccc(OC(F)(F)F)cc2)=CC(c2ccco2)=NS1(=O)=O 8.59%
COC(=O)c1sc2cc([N+](=O)[O-])cc(SCC(C)C)c2c1N 10.4%
COc1cc(Cl)cc(C#N)c1OCC(=O)O -0.11%
Cc1c(NCc2ccccc2O)c(=O)n(-c2ccccc2)n1C 29%
Cc1c(N=NC2=C(O)CC(C)(C)CC2=O)c(=O)n(-c2ccccc2)n1C 4.32%
CC1=CC(=Nc2c(C)n(C)n(-c3ccccc3)c2=O)C=C(C)C1=O 2.58%
Cc1c(N=NC2=C(O)CCCC2=O)c(=O)n(-c2ccccc2)n1C -2.74%
CCC(C)C1=CC(=Nc2c(C)n(C)n(-c3ccccc3)c2=O)C=C(C(C)CC)C1=O (stereo not drawn) 4.02%
Cc1c(N=Nc2ccc(O)cc2)c(=O)n(-c2ccccc2)n1C 28%
CC(=O)/C(N=Nc1c(C)n(C)n(-c2ccccc2)c1=O)=C(\C)O 1.99%
Cc1[nH]c2ccccc2c1N=Nc1c(C)n(C)n(-c2ccccc2)c1=O 6.57%
CCNC(=O)c1c(NC(=O)C2COc3ccccc3O2)sc2c1CCCC2 (stereo not drawn) -3.17%
COc1ccc(/C=N/NC(=O)CNc2c(Br)cc(C)cc2Br)c(C(=O)O)c1OC -1.95%
Cc1nc(-c2nc(-c3c(C(=O)NNC(=O)Nc4cccc(Cl)c4)noc3C)cs2)cs1 8.51%
Cc1ccc(C(=O)OCC(=O)N2CC(C)CC(C)C2)cc1S(=O)(=O)N1CCOCC1 (stereo not drawn) -0.25%
COc1ccc(N(C(C)C(=O)Nc2ccc(S(=O)(=O)N3CCOCC3)cc2)S(C)(=O)=O)cc1 (stereo not drawn) 22.9%
Cc1ccc(S(=O)(=O)NNC(=O)Nc2ccc([N+](=O)[O-])cc2)c(C)c1 7.86%
NC(=O)COC(=O)CNC(=O)c1sc2ccccc2c1Cl 4.69%
c1ccc2cc(OCCOCCOc3ccc4ccccc4c3)ccc2c1 5.7%
CCN(CC)c1ccc(/C=C2/C(=O)ON=C2C)cc1 29.4%
CC1=NN(c2cccc(F)c2)C(=O)/C1=C/c1ccc(N(C)C)cc1 8.44%
Cc1oc2ccccc2c1CC(=O)NCCCN(C)C -4.93%
Cc1cc(C)n(C(=O)CNC(=O)c2ccccc2F)n1 9.87%
Cc1ccccc1NN=Nc1nc2c([nH]1)c(=O)n(C)c(=O)n2C 14.1%
Cc1ccc(NN=Nc2nc3c([nH]2)c(=O)n(C)c(=O)n3C)cc1 9.3%
OC(COc1c(F)cc(Br)cc1F)CN1CCOCC1 (stereo not drawn) 2.96%
O=C(CNC(=O)[C@@H]1Cc2ccccc2CN1)Nc1ccc2c(c1)OCCO2 10.2%
COCCCNC(=O)/C(C#N)=C/c1ccc(OCC(=O)O)c(OC)c1 34.6%
CCOc1cc(-c2c(C)c(C)nc(N)c2C#N)ccc1O 17.1%
Cc1ccc2c(nc3s/c(=C\c4ccc(-c5ccccc5C(=O)O)o4)c(=O)n32)c1C 21.4%
COc1cc(/C=C2/C(=N)N3C(c4ccccc4)=CSC3=NC2=O)ccc1OCC(=O)O 31%
Cc1ccc2nc(/C(C#N)=C/c3ccc(-c4ccccc4C(=O)O)o3)[nH]c2c1 24%
C/C=C/c1ccc(OCC(=O)O)c(OC)c1 10.3%
CC1=C(C#N)c2nc(N)c(C#N)c(C)c2/C1=C\c1ccc(C)cc1 12.2%
C/C=C/c1ccc(OCC(=O)OCC)c(OC)c1 10.1%
